Here are results for 22 molecules from article PMC12136788.

Sequences and labels used below:
B1: chrX:102931482:102931483:-_ENSG00000123562_ENST00000441076|hu_hu|FALSE|FALSE (ssRNA)
RNA: GGGAGUUCUACAGUCCGACGAUCAAUUGCAUCUACAUUUUUCUUGGCAGGGAGUUGAAACAGCUGCUUCUGCCUGGUAACUAAGUCCCAGUCCUCAACAAGCCAUGGUUUUAAUUCUUCAGGAAUCUUCACUUUAACCUCCAUCAACAGAGGAUUGAGCAUCA
B2: chr4:131761308:131761309:-_ENSMUSG00000040025_ENSMUST00000102570|mus_mus|motif|central (ssRNA)
RNA: GGGAGUUCUACAGUCCGACGAUCGCUGACUGUCCAUCAAUCAUGGCUCCACCUAAGGAGCUGGGUGCAUAAGCGUAAUUGCGGCGGUAUCCAGAGCUUUGAGUAGACUGUCCCUGAGAACUGUUAUUUCCCCAUGCUGAGAAGCAACAGAGGAUUGAGCAUCA
B3: chr17:15081082:15081083:+_ENSMUSG00000050088_ENSMUST00000052691|mus_mus|motif|central (ssRNA)
RNA: GGGAGUUCUACAGUCCGACGAUCUGCUCCAGCAUAUUCAAGGGAUCAGAAGAGAAUUUCAAGCACCAGUUUCAAAAUGCGGAUCAAUAUCGUCCAGAGAACUGAUUCCUCCUCUUGGGCUGCCUCUUCUGGAGCGUAAGCCUGCAACAGAGGAUUGAGCAUCA
B4: chr14:14948730:14948731:-_ENSMUSG00000021737_ENSMUST00000022256|mus_mus|FALSE|FALSE (ssRNA)
RNA: GGGAGUUCUACAGUCCGACGAUCAAAAACUGAAUAACGGCAUUCAUAGAGAGAAAACAGAUACUGCCGAACUGCUGGAAGACUGUGCAACACUUCAAGGAUCUCUGCCCCUUUAAUGACCUUUUCCCUGAGGUCCGGCCUUUCCAACAGAGGAUUGAGCAUCA
B5: chr18:2804189:2804190:+_ENSG00000101596_ENST00000320876|hu_hu|FALSE|FALSE (ssRNA)
RNA: GGGAGUUCUACAGUCCGACGAUCCAAUGCCUUGGAUUUAAAACAUGACUCCUUCUUGAUACAAUGAAUUAUAAAAGCAAACUAGUUCCACAUAUUAAUUAUACGUUCAAGUCUAGUUCCUAAAAAGUCAUUUCUCUUUAACCUCAACAGAGGAUUGAGCAUCA
B6: chr15:76909541:76909542:-_ENSMUSG00000033565_ENSMUST00000166610|perfect_dup|motif|central (ssRNA)
RNA: GGGAGUUCUACAGUCCGACGAUCCAACAUGAUCAAUAAUUUAUACACAUGGAGAGUAAUACAAAAAAUAAUGAAUAAAAGCGGAAGAUCUAACUACUCAACCUUCACAAUUCCAGCUACUUGAUAAUAGGAGUAACCCAAUGACAACAGAGGAUUGAGCAUCA
B7: chr2:47387792:47387793:-_ENSG00000143933_ENST00000272298|hu_hu|hu_hu_hu_mus_True|28_38 (ssRNA)
RNA: GGGAGUUCUACAGUCCGACGAUCUAAGGACAAUGACAGUAAGAUAAGGGAAGAAAACAUGGAGGAAUGAAGUCCUAAUUACUAUACAUGCAUAUUUUUUUGACAGUAGGGAGAAACACCUUUUACAGAUAAGUUACAAACAAACAACAGAGGAUUGAGCAUCA
B8: chr15:76909541:76909542:-_ENSMUSG00000033565_ENSMUST00000166610|perfect_dup|FALSE|FALSE (ssRNA)
RNA: B6 RNA with G82U, G83A
B9: 103221519_103221723_537_3pUTR_ENSMUSG00000041781_ENSMUST00000047357|mouse|control|control (ssRNA)
RNA: GGGAGUUCUACAGUCCGACGAUCCAAUCUGAGAGAACUUCAGCUGCUGUAUUUUGUCAAAGGCUGCAUCCACAUCAUCCAAUGUAAAGAGGGUAAAAUCUUCUGUAUUGUGUCGAGACUGAUAGAGGUCGUACAUGAACAUCUCAACAGAGGAUUGAGCAUCA
B10: chr4:25749455:25749456:-_ENSG00000091490_ENST00000264868|hu_hu|hu_hu_hu_mus_False|8_108 (ssRNA)
RNA: GGGAGUUCUACAGUCCGACGAUCGCAAGCACUAGGAUAGAAAAAUCCACAGGGGGAAAAAAUGUAAACCAAUGUACAAUGUUAUCGCCUUCCCUGUGUGUGGAGUGUUUGUCUCAAGGCUCCUUCUUGCCUUAUAAUUUGGGACAACAGAGGAUUGAGCAUCA
B11: chr11:46405157:46405158:+_ENSG00000110492_ENST00000395566|hu_hu|hu_hu_hu_mus_False|78_78 (ssRNA)
RNA: GGGAGUUCUACAGUCCGACGAUCCCCUCCCCACUUUGGGCACUUGGUGUGGGCGUGAAGGCAGGGCCGUGAUUGACAGAGCUGACAGGAAGACAAAAGGCACUGGUGGGUUAUAUCUUGGGCCUGUGGGAGAGGAGGGCUCCGCAACAGAGGAUUGAGCAUCA
B12: 52873384_52873592_4094_CDS_ENSMUSG00000035247_ENSMUST00000042052|mouse|control|control (ssRNA)
RNA: GGGAGUUCUACAGUCCGACGAUCCACCAGGCGCCUCUGCCUUCUAAGAUUAGCUUCUGCUUCUUUAGCUGCUUUCCCUAGUUGGUCUUCGCACACGCCAUUCACAGUGCCAUAGAGUUCAAAGCCGGAGAGCGAGAGGUAGUGCAACAGAGGAUUGAGCAUCA
B13: chr13:112505112:112505113:+_ENSMUSG00000032727_ENSMUST00000109272|mus_mus|FALSE|FALSE (ssRNA)
RNA: GGGAGUUCUACAGUCCGACGAUCCAUAAAGGAUUCGGGGACAGCAAUGCCCAUCUUCAAUCUCUUUGCUGGUCUUUCGGAUUCUUCGCUGCACAUGGGGUUUAACUCUGAGUGAUAAAAUCCAGUCUCAAAUAAAUUAAAACACAACAGAGGAUUGAGCAUCA
B14: chr7:149838072:149838073:-_ENSMUSG00000048583_ENSMUST00000000033|mus_hu|motif|central (ssRNA)
RNA: GGGAGUUCUACAGUCCGACGAUCUCACUGCCCCCCUGUUACAUGGGGGGGGGGUUUAAUUUGGUUUCUGAGCGCAUAAAGCGGAGGAGGGGUAAAAAAAAAACAAAAAAAAAAAAAAAAGGAAAAAUGCCCCAAGAAACAAAGCAACAGAGGAUUGAGCAUCA
B15: 19964410_19964530_1467_3pUTR_ENSMUSG00000020152_ENSMUST00000000137|mouse|control|control (ssRNA)
RNA: GGGAGUUCUACAGUCCGACGAUCUCUAAAUGCCUACAAAGAAAGAAACAGAGCAGCAGCAACCCCUUGCCCUGGUAAUGUCUGCAAAGAUUUGGUAGCCUUAAACAACCAGAUUUACCCAUAUUAACAAGAAUUUAGCAAUGCCAACAGAGGAUUGAGCAUCA
B16: chr1:183098298:183098299:+_ENSMUSG00000062169_ENSMUST00000134115|mus_hu|FALSE|FALSE (ssRNA)
RNA: GGGAGUUCUACAGUCCGACGAUCUAUAAACAUGGCACCUUUCUGAUUUGCUUAGCCUCAGCAAGCCUGAUGUACUGUAAACUGACAGCCCAAAGGCUCUCUCAACUGCAUGAGUCACUGUUUUGGUUACUAAGAAUAUCUGAACAACAGAGGAUUGAGCAUCA
B17: chr7:149838072:149838073:-_ENSMUSG00000048583_ENSMUST00000000033|mus_hu|FALSE|FALSE (ssRNA)
RNA: B14 RNA with G82U, G83A
B18: chr8:4269914:4269915:-_ENSMUSG00000002949_ENSMUST00000149827|mus_mus|motif|central (ssRNA)
RNA: GGGAGUUCUACAGUCCGACGAUCCUUCUUGGCCUCAUCUCGGAACUUUUUUAUACUUUCUUUCAUCUCUUUGUUUUUGGCGGAUUCUUGUUUGAUGUUAUCUAGCAAGCCUGACAAAAACCCUUUUCUGCUCCCAGAAGAAUACAACAGAGGAUUGAGCAUCA
B19: 19721883_19722003_1295_CDS_ENSMUSG00000050428_ENSMUST00000053109|mouse|control|control (ssRNA)
RNA: GGGAGUUCUACAGUCCGACGAUCAGGGCUCACUGUCAGGCACACAGUCUCUUCCUUCACGUUCUUGGUGCCAUCUUUGCCAAAGAAGAUGCACGCAUCCACUACACCUGUUACCACCACAUCUACAUGGAAUCCUGAUGCACCCAACAGAGGAUUGAGCAUCA
B20: chr18:56819859:56819860:+_ENSG00000166562_ENST00000588875|hu_mus|hu_hu_hu_mus_True|18_38 (ssRNA)
RNA: GGGAGUUCUACAGUCCGACGAUCAACCUUGAUUACUCUGUGAACUAUCGGAAUGUCUCUUCCUUCAACCUUAAAAACAACUAUUUCACCAGCUCUGAUUGGGUCUUCCCGGAAAUUUGUGAGGAACAGCAGAUCUCCUCUGUGCAACAGAGGAUUGAGCAUCA
B21: chr6:128323885:128323886:+_ENSMUSG00000001517_ENSMUST00000073316|mus_mus|motif|central (ssRNA)
RNA: GGGAGUUCUACAGUCCGACGAUCAGGGUCCUCCUCCAGGCCAGGGAAACUGAUGUCUAGAAGGAUCUUGCUGAGGCGGUCAUUCAUUGUGUCCAGGACAAGGCCUUCUGUGAGAGAACGGUUGGCUGAAAGGCUGGGAAUCUGCAACAGAGGAUUGAGCAUCA
B22: chr12:48459454:48459455:-_ENSG00000079387_ENST00000551330|hu_mus|motif|central (ssRNA)
RNA: GGGAGUUCUACAGUCCGACGAUCUGCUUUCUGCUCUUCAAUCCGGCGCAAUCUUUCCCGAGCUCGAGAGUCAUAAACGCGGGUUAAUUCUUUGAUCCAUAGCUCUGCCUGGAAGAACGUAGGGCUGGAAGCUGGAGUCUGAGACAACAGAGGAUUGAGCAUCA

Substitutions are numbered along the chain they refer to. In all, about 24,000 sequences were measured (“enrichment r”: median about 0.99, highest 2% from about 3.7 on). This is one part of a sample in which the highest values are shown more often than they occur.

This assay has as its target T1, UNK ZnF1-3 (human, UniProt Q9C0B0 31-174).
T1 sequence: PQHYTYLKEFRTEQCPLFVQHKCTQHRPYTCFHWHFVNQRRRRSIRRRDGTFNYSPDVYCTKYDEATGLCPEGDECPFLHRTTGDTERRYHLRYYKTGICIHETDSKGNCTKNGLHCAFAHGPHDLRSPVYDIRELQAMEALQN
The experiment in a line: nsRBNS (natural sequence RNA bind-n-seq); RBNS binding buffer (assumed for nsRBNS): 25 mM Tris pH 7.5, 150 mM KCl, 3 mM MgCl2, 0.01% Triton X-100, 500 ug/ml BSA, 20 U/ml SUPERase-In, 4 C; UNK is unkempt and MSI1 is Musashi-1; names of the RNAs are library labels; protein concentration not given here; high values mean tight binding.
In the case of B1, the binding signal was 1.04 enrichment R. In the case of B2 it was 1.17 enrichment R; in that of B3, 1.62 enrichment R.

On to B4, for which the binding signal came to 1.41 enrichment R. In the case of B5 it was 1.05 enrichment R; in that of B6, 8.91 enrichment R; in that of B7, 1.79 enrichment R. In the case of B8 it was 6.42 enrichment R. In the case of B9 it was 1.57 enrichment R; in that of B10, 0.93 enrichment R. In turn, B11 yielded a binding signal of 2.23 enrichment R. In the case of B12 it was 1.03 enrichment R; in that of B13, 1.01 enrichment R. In the case of B14 it was 22.9 enrichment R; in that of B15, 1.74 enrichment R. For B16, the binding signal was 0.858 enrichment R. The same measure for B17: 12.2 enrichment R; for B18: 0.472 enrichment R. The same measure for B19: 1.01 enrichment R. Turning to B20, the binding signal is 0.803 enrichment R. Molecule B21 returned a binding signal of 1.01 enrichment R. The same measure for B22: 1.03 enrichment R.
